According to PubChem BioAssay AID2315 (National Center for Advancing Translational Sciences (NCATS), 2010):
About 27,000 (9.3%) of roughly 290,000 compounds were called active. Shown is part of a subset that was picked to be rich in actives. Values without a mark were called inactive. Rule as the data show it: active = inhibition mostly above about 28% (no sharp cut-off); inactive = mostly below about 43%. Where a SMILES comes first, the peptide text is derived from it. [ ]: non-standard residue; d: D form. The star is where a group is joined. ξ: configuration not given here. Cbz = O=C(OCc1ccccc1)*; ξL = CC(C)CC(N)C(=O)O; ξP = O=C(O)C1CCCN1

Experiment: A qHTS for Small Molecule Inhibitors of Shiga Toxin; also: 0% is about no effect
Conditions: Vero cells, Shiga toxin protein synthesis inhibition reporter; at 38.7 µM, hits give high values

Row | Compound | inhibition
1 | CCCCCN(C(=O)CCC(=O)OCC(=O)NCc1ccc(OC)cc1)c1c(N)n(CCCC)c(=O)[nH]c1=O | -10.9%
2 | O=C(CSc1nc2ccccc2[nH]1)Nc1nc(-c2ccccc2)c(-c2ccccc2)o1 | -6.45%
3 | COc1ccc(-c2noc(-c3ccc(C)cc3)n2)cc1 | 79% (active)
4 | Cc1cc(N/C=C\C(=O)c2ccc(Cl)c(Cl)c2)no1 | 59.9% (active)
5 | Cc1cc(Cl)c(S(=O)(=O)NCC2CCCO2)cc1OCC(N)=O (centres undefined) | -1.08%
6 | Cc1ccc(-c2nc(COC(=O)c3c(C)noc3C)cs2)cc1 | 104% (active)
7 | CCOC(=O)C1(Cc2ccc(Cl)cc2)CCN(C(=O)C2=NNC(=O)CC2)CC1 | -6.2%
8 | C/C(=N\NC(=O)c1cccc([N+](=O)[O-])c1)c1cccnc1 | 11.6%
9 | Cc1cccc2nc(CNc3ccc(F)cc3)cn12 | 66.5% (active)
10 | CCN(CC)CCN1C(=O)C(=O)/C(=C(/O)c2ccccc2)C1c1ccccc1F (centres undefined) | 19.4%
11 | COc1ccccc1NC(=O)CSc1nnc(CNC(=O)c2ccccc2F)o1 | 15.5%
12 | O=C(Nc1ccc(NC(=O)c2ccco2)c(Cl)c1)c1cccc([N+](=O)[O-])c1 | 15.6%
13 | O=c1c(-c2cccc(Cl)c2)c[nH]n1-c1ccccc1 | 77.1% (active)
14 | COc1cc2ccccc2cc1C(=O)Nc1ccccc1C | 32.5% (active)
15 | COC(=O)c1c(C)[nH]c(C)c1-c1ccc([N+](=O)[O-])cc1 | 21.5%
16 | O=C(CSc1ccccc1)Nc1ccc(NC(=O)c2ccco2)cc1 | 38.7%
17 | Cc1ccc(NC(=O)C(=O)NCc2ccco2)c(C)c1 | 109% (active)
18 | COc1ccc(C(=O)NCc2nnc(SCC(=O)Nc3cccc(OC)c3)o2)cc1 | -4.36%
19 | CCN(CC)S(=O)(=O)c1ccc(C(=O)N2CCN(C3=NS(=O)(=O)c4ccccc43)CC2)cc1 | 16.6%
20 | O=C(NCc1ccccc1Cl)C1CCCO1 (centres undefined) | 19.8%
21 | CC(=O)Nc1ccc(S(=O)(=O)N2N=NC3C2C2CC4C3(CN(C(=O)OC(C)(C)C)S4(=O)=O)O2)cc1 (centres undefined) | 19.4%
22 | O=C(Cc1ccccc1Cl)N1CCOCC1 | -11.4%
23 | Cc1nc2ccc(NC(=O)N3CCC(c4ccccc4)C3)cc2nc1C (centres undefined) | 2.35%
24 | Cc1sc2nc(SCCO)n(-c3ccccc3)c(=O)c2c1C | -3.85%

Row | Compound | inhibition
25 | Cc1ccc(S(=O)(=O)N(CC(=O)NCc2ccco2)c2ccccc2C)cc1 | 9.67%
26 | CCOc1ccc(/C=N/NC(=O)C(C)Sc2ccccn2)cc1OCC (centres undefined) | -9.85%
27 | CCc1cccc(CC)c1NC(=S)Nc1ccc2cn[nH]c2c1 | -6.34%
28 | O=S(=O)(NCCc1ccc(Cl)cc1)c1cccs1 | 10.5%
29 | COc1ccccc1CNC(=O)c1ccc(CS(=O)(=O)c2ccccc2)o1 | 2.09%
30 | Cc1ccc(SC(=O)COc2ccc(C)c(C)c2)cc1 | -26.3%
31 | COc1ccc(S(=O)(=O)NC(C)C(=O)N2CCCCCC2)cc1 (centres undefined) | -16.1%
32 | Cc1ccc2c(c1)N(CC(=O)N1CCOCC1)C(=O)CO2 | -3.54%
33 | CC(=O)c1ccc(N2Cc3ccccc3C2)cc1 | 79.3% (active)
34 | CN1CCN(S(=O)(=O)c2cccc(C(=O)Nc3cccc(S(N)(=O)=O)c3)c2)CC1 | 13.4%
35 | O=C(Nc1ccccc1Cl)NC1(C(=O)N2CCOCC2)CCCCC1 | 3.21%
36 | COc1ccc(C)cc1N(CC(=O)NC(C)c1ccccc1)S(C)(=O)=O (centres undefined) | -6.92%
37 | CCn1cc(C(=O)NCCC(=O)NCCO)c(=O)c2cc3c(cc21)OCO3 | -8.77%
38 | c1ccc(-n2ncc3c2ncn2c(C4CCCCC4)nnc32)cc1 | 11.5%
39 | CCC(CC)NC(=O)CSc1nnc(-c2c[nH]c3ccccc23)o1 | -14.4%
40 | CCOc1ccc(NC(=O)[C@H](C)NC(=O)C2CC(=O)N(c3ccc(OC)cc3)C2)cc1 (some centres undefined) | -4.28%
41 | COc1cccc(CNc2nc3nc4c(c(=O)n3[nH]2)CCC4)c1 | -7.62%
42 | COc1cccc(CNC(=O)c2n[nH]c3ccccc23)c1 | 31.3% (active)
43 | COC(=O)c1cc(Cl)c(NC(=O)c2ccco2)cc1OC | 29.6%
44 | Cc1ccc(S(=O)(=O)N/N=C(\c2ccccc2)C2CC2)cc1 | -3.31%
45 | Cc1cc(=O)[nH]c(SCc2cccc(F)c2)n1 | -4.74%
46 | Cc1cccc(C(=O)NC(=S)N(C)C2CCCCC2)c1 | 117% (active)
47 | O=C(NC1=NCCS1)[C@H](Cc1ccccc1)N1C(=O)c2ccccc2C1=O | -5.83%
48 | Cc1ccc2ccc3c(c2n1)NS(=O)(=O)c1ccccc1-3 | -4.77%

Row | Compound | inhibition
49 | Cc1ccc(-c2noc(CNC(=O)c3ccoc3C)n2)cc1 | -9.24%
50 | COc1ccc(C(=O)Nc2ccc3c(c2)OCO3)cc1OC | 99% (active)
51 | CC1CN(C(=O)CCC(=O)NCCCN2CCC(Cc3ccccc3)CC2)c2cc(Cl)ccc2O1 (centres undefined) | -10.8%
52 | CN1CCCC(OC(=O)COc2ccc(Br)cc2)C1 (centres undefined) | -12%
53 | O=S(=O)(c1cc(Cl)ccc1Cl)N1CCN(Cc2ccco2)CC1 | -10.2%
54 | Cn1c(N2CCOCC2)c(C=O)c2ccccc21 | -1.16%
55 | CC(C)n1c(NCc2c[nH]c3ccccc23)nc2ccccc21 | 8.94%
56 | Cc1ccc2c(=O)cc(C(=O)NCCc3ccc(S(N)(=O)=O)cc3)oc2c1C | 3.06%
57 | CCN(CC)c1ccc(/C=N/Nc2nc(C)cc(=O)[nH]2)cc1 | 2.75%
58 | Cc1noc(NS(=O)(=O)c2ccc(N/C=C/C(=O)c3ccccc3)cc2)c1C | 71.6% (active)
59 | Cc1ccc(Cl)cc1NC(=O)COC(=O)CC(C)(C)C | -3.98%
60 | Cc1cccc(N2CCN(C(C)C(=O)N3CCc4ccccc43)CC2)c1C (centres undefined) | 12.5%
61 | Cc1ccc(C(=O)Nc2cccc3ncccc23)cc1[N+](=O)[O-] | 11.7%
62 | Cc1occc1C(=O)Nc1nnc(-c2ccncc2)s1 | 28.4%
63 | O=C(O)CCc1cccnc1 | -4.95%
64 | O=C(Nc1ccncc1)Nc1ccc(F)cc1 | 30.2%
65 | CCOC(=O)N1CCN(CC(=O)Nc2cc(C)nn2-c2nc3ccccc3s2)CC1 | -4.88%
66 | CCOC(=O)c1cnc(Nc2nc3ccccc3o2)nc1CSC(=S)N1CCCCC1 | 36.8%
67 | N/C(=N\OC(=O)Cc1ccc([N+](=O)[O-])cc1)c1ccccn1 | 124% (active)
68 | CCOC(=O)C1(Cc2cccc(OC)c2)CCCN(S(=O)(=O)c2cccnc2)C1 (centres undefined) | -9.17%
69 | O=S(=O)(NCCCCCCNS(=O)(=O)c1c(F)cccc1F)c1ccc2c(c1)OCCO2 | -3.9%
70 | O=C1CN(C(=O)c2cc(F)cc(F)c2)c2ccccc2N1 | -2.51%
71 | CCOC(=O)c1ccc(NC2Nc3cc(C)nn3S2)cc1 (centres undefined) | 37.2%
72 | COC(=O)c1sc(-c2ccc(C(C)(C)C)cc2)cc1NC(=O)/C=C/C(=O)O | 108% (active)

Row | Compound | inhibition
73 | COc1ccc(C2NC(=S)NC3=C2CCc2ccccc23)cc1OC (centres undefined) | -17%
74 | COCCNC(=O)C(c1ccc(C)cc1)N(C(=O)CCC(=O)Nc1ccccn1)c1cccc(C)c1 (centres undefined) | 32.2%
75 | CC(C)CC(NC(=O)C1CCCN1C(=O)[C@@H](C)NC(=O)OCc1ccccc1)C(=O)NCC(N)=O (some centres undefined) (Cbz-[dA][ξP][ξL]G-NH2) | -3.42%
76 | O=S(=O)(c1ccc(Cl)cc1)c1nc(-c2ccccc2F)oc1NCCN1CCOCC1 | -6.01%
77 | CC(=O)n1c(C=Nc2ccccc2)c(O)c2ccccc21 | 49.2% (active)
78 | COc1ccc(NC(=O)C(C)N2c3cccc4cccc(c34)S2(=O)=O)c(OC)c1 (centres undefined) | -11.7%
79 | O=C(Cn1c(-c2cncs2)nc2ccccc21)NC1CCCC1 | -2.75%
80 | C=CCN1CCN(C(=O)CCCc2ccccc2)CC1 | 9.38%
81 | Cc1ccccc1C(=O)Nc1ccccc1NC(=O)c1ccccc1C | -1.64%
82 | CNC(=O)c1sc(Nc2ccc(OCc3ccccc3)cc2)nc1C | 43.2%
83 | O=C(CN(Cc1ccccc1)C(=O)CCC(=O)Nc1ccccn1)NCCc1ccccc1 | -11.7%
84 | CN(C)c1ccc(CNC(=O)CN2C(=O)COc3ccc(S(=O)(=O)N4CCCC4)cc32)cc1 | -2.88%
85 | O=C(N/N=C/c1ccccc1O)/C(=C/c1ccccc1)CCO | 51.6% (active)
86 | COc1nc(-c2ccc(Cl)cc2)ccc1-c1noc(-c2cccs2)n1 | -10.5%
87 | O=C(CCN1C(=O)c2ccncc2C1=O)Nc1ccc2c(c1)OCCO2 | 13.6%
88 | Cn1c2ccccc2c(=O)c2c(=O)n(Cc3ccco3)c(COc3ccccc3)nc21 | 8.54%
89 | COCCN(C(=O)CCC(=O)Nc1nccs1)C(C(=O)NCCC(C)C)c1ccc(F)cc1 (centres undefined) | -13.9%
90 | O=C(O)CCCCCCCCc1cn(CN2C(=O)c3ccccc3C2=O)nn1 | -8.38%
91 | O=C(Cc1ccccc1)Nc1cccc(NC(=O)c2ccccc2)c1 | -14.6%
92 | O=C(/C=C/c1ccc(Cl)cc1Cl)NCc1ccco1 | 94.1% (active)
93 | Cc1ccc(C)c(NC(=O)c2cc(-c3cc(C)cc(C)c3O)n[nH]2)c1 | 1.58%
94 | CN=C1C=C/C(=N/N=c2\ccn(O)cc2C)C=C1C | 20.1% (active)
